# MPTP inh: permeability transition pore inhibition. isolated mouse mitochondria, Ca2+ swelling absorbance, 30 min. AID 602449. 360,000 tested, 1.4% active. inhibition, % at 10 µM;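 active means inhibition of 50% or more, scaled per plate between neutral and stimulator controls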;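 further: 0% = DMSO wells given calcium and 100% = 1 mM EGTA wells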
# NR3A LBD binder: modulators (binders) of human NR3A ligand-binding domain; NR3A LBD differential scanning fluorimetry, Tm shift; 0% = protein alone, 100% = glycine-bound protein; Tm shift relative to glycine control, % at 25 µM; 340,000 tested, 2.5% active;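 active means melting temperature shift of at least 10% of the positive control shift, at one fixed dose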
# rCAG RNA binder: r(CAG) repeat RNA binding; TO-PRO-1 dye displacement fluorescence; inhibition, % at 3 µM; 370,000 tested, 1.3% active;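 active means inhibition above the plate cutoff, the mean of all test compounds on that plate plus 3 SD, cut at about 35% in these data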;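 further: 0% = DMSO alone and 100% = 100 µM mitoxantrone as full dye displacement; higher means more dye released from RNA so lower well fluorescence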
# Myeloid diff MLP: myeloid differentiation induction; calls only at 10 µM; ER-HoxA9 myeloid progenitors, lysozyme-GFP differentiation, flow cytometry; 360,000 tested, 1% active; AID 624256;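 active means normalized GFP-positive differentiation at or above the plate's own cutoff, the solvent-only control mean plus 3 SD; inconclusive means no clear call, values can overlap the other calls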;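 further: cells exposed to compound for four days before flow analysis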
# FAS TE block: inhibitors of human fatty acid synthase thioesterase domain; inhibition, % at 15 µM; 360,000 tested, 0.67% active; recombinant FAS-TE, OMFH fluorogenic substrate, fluorescence endpoint; AID 602261; P49327;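 active means compounds whose normalised, plate-corrected inhibition of enzyme fluorescence in the single-dose primary screen is 50% or more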;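 further: 0% = DMSO with enzyme and 100% = substrate without enzyme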
# * marks the source's active call; other numbers are inactive results; i = inactive; ? = inconclusive; . = no result given; + = active, no number; ! = repeats disagree. Compounds with a hit are over-represented: about 5.7% of the library has one in this group of screens.
SMILES,MPTP inh,NR3A LBD binder,rCAG RNA binder,Myeloid diff MLP,FAS TE block
O=C1OC(c2ccccc2)(c2ccc3cc(O)ccc3c2)c2ccccc21 (stereo not given),10.0,10.4*,8.6,+,30.0
COc1ccc2noc3c2c1C(=O)c1ccccc1-3,2.3,-363.7,i,+,-139.5
O=C(NCC(c1ccco1)N1CCCC1)c1ccc(Cl)c(S(=O)(=O)N2CCc3ccccc32)c1 (stereo not given),13.3,-1.6,6.8,+,9.4
O=C(c1cccc([N+](=O)[O-])c1)N1CCN(c2cccc(Cl)c2)CC1,0.3,-0.1,-1.3,+,30.2
O=C(Nc1ccc(Cl)cc1)c1cc(S(=O)(=O)Nc2ccccn2)ccc1Cl,0.8,-14.2,15.0,?,-2.8
O=C(/C=C/c1ccccc1O)c1ccco1,-0.7,23.1*,0.4,i,-3.2
CC(C)(C)c1cc(C(=O)Nc2cccc3ccccc23)ccn1,1.6,683.0*,-5.0,i,3.2
CCN(CC(=O)Nc1cc(Cl)ccc1C)C(=O)c1ccc2c(c1)NC(=O)C(C)S2 (stereo not given),-0.6,-0.5,2.4,.,1.3
COc1cccc(-c2nn(C)c3sc(C(=O)N4CCN(c5ccccn5)CC4)cc23)c1,45.4,-2.7,.,+,14.2
COc1cc(NC(=O)c2cc3ccccc3cc2O)c(OC)cc1Cl,27.0,33.0*,47.0*,i,16.5
COC(=O)C1=C(C)N(CC2CC2)C(=NCc2cccc(C(F)(F)F)c2)N[C@H]1c1ccccc1,-1.9,-3.3,.,+,-31.1
O=c1c(O)c(-c2ccccc2)oc2cc(O)ccc12,2.2,.,9.7,i,7.3
CCC(=O)Nc1ccc(/C(C)=N\NC(=O)c2ccc(C)s2)cc1,-0.6,21.8*,4.1,i,-4.0
O=C(O)COc1cccc(/C=C2/SC(=S)N(Cc3ccccc3)C2=O)c1,2.1,1.4,51.5*,i,10.8
Cc1cc(-c2ccccc2)nc(N/N=C/c2ccc(O)cc2O)n1,0.1,11.3*,17.3,i,-4.5
Oc1ccc(/C=N/Nc2ccc(Cl)nn2)c(O)c1O,-0.1,22.2*,23.7,i,-3.3
Cc1cc(C)c(-c2nc3ccccc3s2)[nH]1,0.2,-12.7,9.3,+,0.2
COc1ccc(C2c3c(ccc4ccccc34)Oc3ncn4nc(-c5ccco5)nc4c32)cc1OC (stereo not given),2.2,-3.5,6.9,i,20.2
COc1ccc(C(=O)/C=C/c2ccc(OC)c(CN3CCOCC3)c2)cc1,0.6,-10.2,-3.5,?,-11.5
CC(C)CC(=O)c1c(O)cc(O)c2c1OC1=C(C(=O)C(C)(C)C(=O)C1(C)C)C2CC(C)C (stereo not given),.,.,29.0,.,.
CCCCOCC1CN(CCCC)S(=O)(=O)c2c(Oc3ccc(OC)cc3)cccc2O1 (stereo not given),.,.,2.6,.,.
CCN(Cc1ccccc1)S(=O)(=O)c1c(C)n(C)c(=O)n(C)c1=O,-3.5,4.3,-3.7,i,-3.6
Cc1ccc(NCc2nnc(SCC(=O)NNC(=O)Cc3ccccc3)n2C)cc1,-0.3,-2.2,-3.0,+,-4.3
Cn1c(=O)c2[nH]c(-c3ccccc3Cl)c(O)c2n(C)c1=O,5.8,0.7,-14.5,i,-17.4
COc1ccc(NC(=O)/C(C#N)=C/c2c(C)nn(-c3ccc(F)cc3)c2Cl)cc1Cl,8.6,-5.7,2.0,i,44.9
SMILES,MPTP inh,NR3A LBD binder,rCAG RNA binder,Myeloid diff MLP,FAS TE block
CC(/C=N/n1c(COc2ccccc2)n[nH]c1=S)=C\c1ccccc1,13.7,-6.5,40.9*,i,15.0
N#Cc1ccc(N[C@@H]2CCN3C(=O)c4ccccc4[C@@H]3C[C@H]2O)cc1,0.1,-1.0,3.4,+,-5.3
CCOc1ccc(N2C(=O)/C(=C\c3ccc(O)c(OC)c3)S(=O)(=O)C2c2cccc([N+](=O)[O-])c2)cc1 (stereo not given),-4.4,10.1*,14.4,i,-0.7
C#CCN1CC(N(C)CCOC(=O)CCCc2ccccc2)CS1(=O)=O (stereo not given),.,.,1.6,.,.
COc1cc(C)c(C(=O)Oc2cc(C)c(C(=O)O)c(O)c2)c(O)c1,4.5,-12.8,34.7*,i,-20.6
C[C@@H]1CC(=O)NN=C1c1ccc(NN=C(C#N)C#N)cc1,.,.,5.5,.,.
N/C(Cc1nc2ccccc2s1)=N\O,1.5,-1.0,8.4,+,-20.8
CCOC(=O)[C@@]12CCCC3=C1N(CCC3)C(=O)[C@H]2CC(=O)NCC12CC3CC(CC(C3)C1)C2,.,.,0.3,.,.
O=C1NN(c2ccccc2)C(=O)/C1=C/c1ccc(-c2ccc(C(=O)O)cc2)o1,1.4,1.8,33.5,i,-3.0
Cc1cc(C)cc(NC(=O)NCc2c(-c3ccccc3)noc2C)c1,26.4,0.2,4.1,i,2.5
COc1ccccc1CNCC(O)(c1ccc(F)cc1)c1ccc(F)cc1,0.9,0.2,-6.4,i,6.5
CSc1ccccc1NC(=O)C(=O)c1c[nH]c2ccccc12,17.5,21.4*,18.1,i,7.9
CCOC(=O)c1ccc(NC(=S)N2CCSC2c2ccc(Cl)cc2)cc1 (stereo not given),20.0,19.1*,-0.9,i,28.5
COc1ccc(NC(=O)NNC(=O)c2cc3ccccc3cc2O)cc1,-0.3,-2.0,23.2,i,5.0
Cc1cccc(Oc2ccccc2NC(=O)C2=COCCO2)c1,-1.4,0.4,-0.1,i,16.5
Cc1ccc(C(=O)N/N=C\c2ccc(-c3ccc([N+](=O)[O-])cc3)o2)cn1,1.9,-2.3,4.7,i,-3.2
O=[N+]([O-])c1ccc(/C=C/C2=NN(c3ccccc3)C(c3ccco3)C2)cc1 (stereo not given),8.4,263.1*,3.2,+,36.0
O=C(/C=C/c1cccs1)Nc1cccc(NC(=O)/C=C/c2cccs2)n1,8.5,23.7*,19.0,i,19.2
COc1ccc([N+](=O)[O-])cc1NC(=O)Cc1ccc(C)cc1,-0.3,-0.8,1.8,i,25.6
CNc1cc(N2CCN(S(=O)(=O)N(C)C)CC2)ccc1[N+](=O)[O-],0.0,10.1*,2.2,.,3.4
COc1cccc(NC(=O)c2ccc(-c3ccc([N+](=O)[O-])cc3)o2)c1,0.3,16.9*,6.5,i,13.8
Cc1cc(C(=O)NCCC(C)C)c2ccccc2n1,0.8,-3.4,-0.9,i,-3.7
COc1ccc(NC(=O)c2ccc(CNS(=O)(=O)c3cccc(OC)c3)cc2)cc1,-6.7,-9.7,7.6,i,-4.2
O=C(OC12CCCN(C1)/C(=C/c1cccnc1)C2)c1cccc(F)c1 (stereo not given),.,.,5.9,.,.
O=C(O)c1cccnc1SCc1cccc(Br)c1,-0.4,-2.7,3.6,i,-7.3
SMILES,MPTP inh,NR3A LBD binder,rCAG RNA binder,Myeloid diff MLP,FAS TE block
CCN(Cc1ccncc1)C(=O)c1ccc(Br)o1,-0.7,-1.5,-0.8,i,-3.0
CCN(Cc1ccccc1)C(=O)c1cccc(S(=O)(=O)N2CCN(c3ccccc3)CC2)c1,2.5,-0.4,-1.4,+,20.2
CN(C)c1ccc(C(=O)NCCc2ccccc2-c2ccccc2CCC(=O)NCc2ccccc2)cc1,.,.,3.1,.,.
O=C(Nc1nc2ncccn2c1-c1ccc(C(F)(F)F)cc1)c1ccc(F)cc1,.,.,0.6,.,.
COc1ccc(NC(=O)Nc2cccc(OC)c2)cc1,4.7,25.1*,-0.1,i,-3.0
N#CCCN(CCC#N)c1nncs1,-11.2,-1.8,-0.7,i,-3.7
